# About 83,000 compounds went through this panel and 20% of them were active in at least one assay; those are over-represented in the sample as a whole.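 Method: cells in 96-well plates; compound added at one concentration; 48 h incubation; percent growth measured; values under 10 scored active.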 A number with no mark means an inactive call. Active and inactive are the calls of the source.
# Assays:
# Experiment in all cases: NCI-60 one-dose screen, 48 h (100 = growth as untreated, 0 = no growth, -100 = all killed)
# Conditions in all cases: 10 µM unless noted
# SK-MEL-2 melanoma = system: SK-MEL-2 melanoma
# SN12C renal = system: SN12C renal
# UO-31 renal = system: UO-31 renal
# TK-10 renal = system: TK-10 renal
# ACHN renal = system: ACHN renal
# CAKI-1 renal = system: CAKI-1 renal
# A498 renal = system: A498 renal
# CCRF-CEM leukemia = system: CCRF-CEM leukemia
# MOLT-4 leukemia = system: MOLT-4 leukemia
Structure (SMILES),growth (SK-MEL-2 melanoma),growth (SN12C renal),growth (UO-31 renal),growth (TK-10 renal),growth (ACHN renal),growth (CAKI-1 renal),growth (A498 renal),growth (CCRF-CEM leukemia),growth (MOLT-4 leukemia)
CC(=O)OCCOc1cc(Cl)c(Cl)cc1Cl,89.9%,102%,89.1%,106%,103%,96.5%,82.8%,-63.4% (active),107%
COc1ccc(-c2cc(-c3ccc(N(C)C)cc3)nc(NC(=O)c3cccnc3)n2)cc1,111%,97.5%,80.6%,117%,–,92.6%,109%,104%,98%
Cc1c2ccncc2c(C)c2c1c1ccccc1n2CCCCCC(=O)O,92.4%,94.2%,56.7%,128%,82.9%,91.1%,52.8%,94.1%,74.8%
CCN(CC)CCCC(Nc1c2ccc(Cl)cc2nc2ccc(OC)cc12)c1ccncc1 (centres undefined),108%,63.5%,54.3%,81.8%,57%,90.2%,81.8%,59.8%,18.3%
CC(C)(C)n1cc(-c2ccnc(NCCNS(=O)(=O)c3cccc4ccccc34)c2)c(-c2cccc(O)c2)n1,81.7%,72.5%,70.2%,97.2%,70.1%,73.7%,73.1%,60.1%,53.4%
Cn1nc(-c2ccc(Cl)cc2)nc2c(=O)n(C)c(=O)nc1-2,-44.6% (active),-72.5% (active),12.3%,70.3%,-88.7% (active),6.17% (active),-94.8% (active),-27.6% (active),-47.3% (active)
COc1ccc(C(=O)/C=C/Nc2cc(-c3ccccc3)nn2-c2ccccc2)cc1,101%,94.5%,79.3%,84.2%,99%,94.3%,78%,84.2%,85.4%
CNC1=C([N+](=O)[O-])C(c2ccc(OC)cc2)C(C#N)=C(c2ccc[nH]2)O1 (centres undefined),108%,97.1%,89.3%,117%,–,92.6%,96.8%,43.1%,–
CN1CCN(Cn2nc(-c3cc(Cl)cc(Cl)c3Cl)oc2=S)CC1,95.3%,93.9%,138%,110%,98.1%,59.5%,95%,272%,122%
CN1CCN(CC(=O)N(C)c2ccc(N=C(c3ccccc3)c3c(O)[nH]c4ccc([N+](=O)[O-])cc34)cc2)CC1,52.7%,–,28.8%,103%,54%,47.1%,66.7%,15.1%,15.7%
COc1cc2c(cc1-c1c(C)noc1C)ncc1nc(C3CCOCC3)n(C3CCC(OC(F)F)CC3)c12 (centres undefined),63.5%,79.8%,14.5%,21.4%,54.2%,42.6%,–,58.9%,68.6%
CCOC(=O)/C(=C\c1ccccc1Cl)P(=O)(OCC)OCC,68.1%,68%,53.9%,75.5%,52.8%,75%,103%,19.5%,25.1%
CCCN1C(=O)N(CCC)C2C1NC(=S)N2/N=C/C=C/c1ccccc1OC (centres undefined),49.6%,38.3%,39.5%,57.3%,41.4%,26.6%,-5.66% (active),10.1%,27.6%
O=C(O)COc1ccc(F)cc1,99.6%,98.1%,91.6%,91.4%,111%,94.7%,97.4%,104%,101%
Cn1cc(-c2nc(-c3c[nH]c4ccncc34)cs2)c2cc(F)ccc21,-58.7% (active),-87.9% (active),-93.2% (active),-49.3% (active),-99.6% (active),-90.9% (active),-63.5% (active),-41.6% (active),-58.3% (active)
O=C(O)/C=C/c1cn(-c2ccccc2)nc1-c1ccc(F)cc1,106%,91.1%,60.7%,103%,92%,88.9%,76.1%,86.4%,109%
O=C(O)CCCN1C(=O)CSC1=S,104%,94.9%,87.9%,131%,108%,104%,–,99.6%,–
CCOc1ccc(-c2cc(C3(S(=O)(=O)c4ccc(C)cc4)CC=CC3)on2)cc1,90.3%,87%,81.4%,94.1%,86.8%,83.2%,72.1%,76.6%,76.8%
CSc1nn2c(-c3cc4cc(Br)ccc4oc3=O)ccnc2c1C#N,104%,102%,89.8%,157%,105%,92.9%,104%,101%,104%

Structure (SMILES),growth (SK-MEL-2 melanoma),growth (SN12C renal),growth (UO-31 renal),growth (TK-10 renal),growth (ACHN renal),growth (CAKI-1 renal),growth (A498 renal),growth (CCRF-CEM leukemia),growth (MOLT-4 leukemia)
CC(CN)[C@@H]1CC[C@]2(CO)CC[C@]3(C)[C@H](CC[C@@H]4[C@@]5(C)CCC(NCCO)C(C)(C)[C@@H]5CC[C@]43C)[C@@H]12 (some centres undefined),94.4%,80.1%,69.7%,93.4%,95%,59.9%,87.2%,6.44% (active),18.3%
Oc1c(Cl)cc(Cl)c2ccc(CN3CCNCC3)nc12,66.8%,42.8%,3.7% (active),56.3%,–,21.8%,63.3%,36.1%,39.7%
O=C(Nc1ncc(Cc2ccccc2)s1)c1ccc2c(c1)OCCO2,34.5%,34.5%,46.6%,38.8%,27.3%,17.2%,2.75% (active),13.8%,6.38% (active)
CO[C@]12C=C/C(=C(/C(=O)OCc3cccnc3)C(=O)CCCCCCCC[C@]3(OC)C=C/C(=C(/C(=O)OCc4cccnc4)C(=O)CCCCCCCC1)O3)O2,-44.8% (active),-46.1% (active),-40.7% (active),-13.8% (active),-73.6% (active),-29.7% (active),-88.4% (active),-23.2% (active),-13.1% (active)
CCCN1C2CCC1/C(=C\c1ccc(OC)cc1)C(=O)/C2=C/c1ccc(OC)cc1,72.5%,–,56.3%,85.9%,81.6%,74.4%,80%,67.4%,55%
CC(=O)/C(Br)=C/c1ccc(Br)o1,99.2%,73.5%,52.7%,71.5%,60.1%,26.1%,105%,-31% (active),-15.4% (active)
CC(C)n1cc(C2=C(c3cccc4ccccc34)C(=O)NC2=O)c2cc(Br)ccc21,73.8%,75.4%,58%,109%,53.8%,27.9%,-8.37% (active),52.8%,49%
Cc1ccc(-c2nnc(SCc3nc(N)nc(Nc4ccccc4F)n3)n2-c2ccccc2)cc1,95.4%,95.6%,70.4%,100%,92%,85.2%,55.3%,90.2%,70.2%
CC1=C(C(=O)c2ccccc2)C(c2ccc3c(c2)OCO3)NC(=S)N1 (centres undefined),60.5%,51.4%,55.7%,66%,45.5%,35.6%,-12.5% (active),41.2%,36.6%
CC(=O)CC(=O)c1ccccc1.[Cu+2],107%,105%,94.5%,103%,104%,101%,141%,-10.7% (active),91.7%
Cc1nn(-c2ccccc2)c(Oc2ccccc2)c1/C=N/NC(=O)Cn1c(=O)sc2ccccc21,42.6%,61.4%,35%,60.7%,47.2%,33.4%,45.6%,49.9%,10.3%
O=C(CNc1ncco1)Nc1ccc(S(=O)(=O)c2ccc(NC(=O)CNc3ncco3)cc2)cc1,-6.97% (active),8.32% (active),41.1%,54.4%,30.5%,-51.6% (active),–,0.572% (active),5.92% (active)
O=c1c2cccc3c(N4CCOCC4)ccc(c32)c2nc3ccccc3n12,108%,87.6%,65.9%,71.8%,91.1%,69.6%,101%,93.1%,–
O=C(O)/C=C\C(=O)Nc1ccc2c(c1)Cc1cc(F)ccc1-2,98%,100%,81%,114%,–,81.3%,109%,110%,109%
O=C(CN1C(=O)NC2NC(=O)NC21)N/N=C/c1cccc([N+](=O)[O-])c1 (centres undefined),113%,96.5%,88.4%,106%,104%,85.8%,95.8%,106%,106%
COC12C=C/C(=C(/C(=O)OCc3ccccn3)C(=O)CCCCCCCCC3(OC)C=C/C(=C(/C(=O)OCc4ccccn4)C(=O)CCCCCCCC1)O3)O2,10.8%,-22.2% (active),-45.7% (active),4.32% (active),-14.9% (active),-4.53% (active),-86.3% (active),0.645% (active),0.868% (active)
C#CCOc1ccc(C2=NN(C)C3N=C(Cl)c4ncn(C)c4N23)cc1OCC#C (centres undefined),105%,97.6%,74.6%,99%,89.6%,103%,–,87.4%,82.9%
O=C(N/N=C/c1ccccc1Cl)c1ccccc1Nc1ccnc(C(F)(F)F)c1,-24% (active),9.09% (active),1.62% (active),16.1%,1.95% (active),1.49% (active),-25% (active),11.2%,–
